In test [1] the target is Lysosomal acid glucosylceramidase (Homo sapiens) (UniProt P04062). As to the kind of experiment: Glucocerebrosidase-p2 (AID 348; in the data active = potency below about 10 µM; note: potency is the fitted concentration of half-maximal effect). Conditions: purified GBA, blue fluorogenic substrate, 40 min. A digest of the protocol:
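Compounds titrated from 0.6 nM upwards against 0.2 nM enzyme in pH 5.9 citric acid/KH2PO4, taurocholate, tween-20; blue fluorogenic substrate 80 uM, 40 min room temperature, stopped and read Ex 365/Em 440 for AC50.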

Test [2] in a line: AP1 Signaling Pathway (AID 357). Note: % is set by controls: 0 for no effect and ±100 for the full control effect. Particulars: ME-180 AP-1-bla reporter, EGF-induced, beta-lactamase ratio, 5 h; at 7.69 µM (top of the series) unless noted. In short, it runs like this:
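ME-180 cells with beta-lactamase reporter under AP-1 response element, stimulated with EC50 EGF; compounds tested in titration series, 5 h at 37 °C. CCF4 substrate added 2.5 h at room temperature; 460/530 nm emission ratio gave %activity and AC50.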

Test [3] concerns the target Cytochrome P450 1A2 (Homo sapiens) (UniProt P05177). As to the kind of experiment: p450-cyp1a2 (AID 410; calls by dose curve; note: potency is the fitted concentration of half-maximal effect;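 for activity change, negative = inhibition: -100% = full effect of reference inhibitor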). Particulars: recombinant CYP1A2, luciferin-ME demethylation, luminescence; series mostly up to 11.4 µM. In short, it runs like this: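 Inhibition was calculated relative to 57 uM furafylline (full inhibition). The reaction used human CYP1A2 at 20nM with Luciferin-ME at its Km, 100uM, driven by an NADPH-regenerating system for 60 min at room temperature.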

A short description of test [4]: NFAT Signaling Pathway (AID 444).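 Note: carbachol stimulus at about its EC50 of 1 µM final; % is set by controls: 0 for no effect and ±100 for the full control effect.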 Particulars: Jurkat NFAT-bla M1, carbachol, beta-lactamase ratio, 5 h; at 7.69 µM (top of the series) unless noted. In short, it runs like this:
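Jurkat cells with NFAT-driven β-lactamase reporter and co-expressed M1 receptor, stimulated with carbachol (final 1 uM, ~EC50), compound titration, 5 h at 37 °C. CCF4 loaded 1 h at RT; 460/530 nm ratio gave %activity and AC50.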

The target of test [5] is Glucocorticoid receptor (Homo sapiens) (UniProt P04150). As to the kind of experiment: GR-GFP Redistribution (AID 450;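 active = compounds whose dose series gives a full or clear partial fitted curve of increased nuclear translocation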; note: potency is the fitted concentration of half-maximal effect). Conditions: U2OS GR-GFP nuclear translocation, laser cytometry, 2 h.
Chain of Glucocorticoid receptor (Homo sapiens) (P04150 whole entry, looked up, the tested form may be a part): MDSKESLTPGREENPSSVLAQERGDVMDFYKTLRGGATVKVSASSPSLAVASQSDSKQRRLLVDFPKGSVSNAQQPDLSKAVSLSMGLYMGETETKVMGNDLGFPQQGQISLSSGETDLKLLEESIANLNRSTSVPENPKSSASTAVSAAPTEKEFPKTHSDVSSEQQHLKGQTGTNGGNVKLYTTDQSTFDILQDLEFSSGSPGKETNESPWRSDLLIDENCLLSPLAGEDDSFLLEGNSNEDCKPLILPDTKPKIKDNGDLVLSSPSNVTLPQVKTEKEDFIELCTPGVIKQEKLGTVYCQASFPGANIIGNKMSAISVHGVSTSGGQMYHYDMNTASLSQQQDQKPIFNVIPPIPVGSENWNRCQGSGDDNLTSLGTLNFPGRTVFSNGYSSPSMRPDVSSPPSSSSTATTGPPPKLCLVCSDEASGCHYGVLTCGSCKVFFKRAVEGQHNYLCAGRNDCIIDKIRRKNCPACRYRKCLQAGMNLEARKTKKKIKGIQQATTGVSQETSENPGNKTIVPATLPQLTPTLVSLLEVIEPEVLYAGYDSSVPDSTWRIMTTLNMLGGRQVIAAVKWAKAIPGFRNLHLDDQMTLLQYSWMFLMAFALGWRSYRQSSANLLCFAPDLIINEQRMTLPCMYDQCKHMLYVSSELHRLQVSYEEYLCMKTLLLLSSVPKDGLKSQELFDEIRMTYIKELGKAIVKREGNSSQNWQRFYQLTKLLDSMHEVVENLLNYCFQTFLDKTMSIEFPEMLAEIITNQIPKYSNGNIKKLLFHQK
The target is the same in test [6]. As to the kind of experiment: GR-EFC Redistribution (AID 451; calls by dose curve; note: potency is the fitted concentration of half-maximal effect). Particulars: CHO-K1 GR-EFC translocation, beta-gal luminescence, 2 h. A digest of the protocol: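 CHO-K1 cells expressing nuclear EA and GR-ED fragments of b-gal; compounds titrated up to 46 uM final, 2 h at 37 C. GR nuclear translocation read as complemented b-gal luminescence after 1 h RT detection.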

For test [7], the target named is Mitogen-activated protein kinase 10 (Mus musculus) (UniProt Q61831). As to the kind of experiment: JNK3 AlphaScreen Assay (AID 530).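 Note: kinase came from lysate of stimulated human HepG2 cells; signal reports phosphorylation of biotinylated GST-cJun 1-79 at Ser73 with 10 µM ATP; % is set by controls: 0 for no effect and ±100 for the full control effect.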 Conditions: JNK3 lysate, c-Jun phosphorylation; series mostly up to 11.4 µM. In short, it runs like this:
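qHTS format: compounds tested as titrations against IL-1beta/TNF-alpha-activated HepG2 lysate JNK3 with biotin-GST-cJun substrate and 10 uM ATP at room temperature. Loss of anti-phospho-cJun AlphaScreen signal indicates inhibition.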
For orientation: In Alpha technology, singlet oxygen from a donor bead excites a nearby acceptor bead.

The target in test [8] is 3',5'-cyclic-AMP phosphodiesterase 4B (Homo sapiens) (UniProt Q07343). As to the kind of experiment: qHTS Assay for Inhibitors of PDE-IV (AID 607; active = well fitted activation curve with a large enough effect in the main read-out, with a control signal flat, not every such curve was filed as active; note: % of control where 0% means no effect). Particulars: HEK293 ACTOne CNG channel cells, membrane potential fluorescence; series mostly up to 22.9 µM. In short, it runs like this:
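The readout is membrane depolarisation from a cAMP-sensing CNG channel, detected with a potential dye at ex 535/em 590. Cells were HEK293-derived (endogenous PDE-IV) at 1000 cells/well, titrated up to 22.9 uM final.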
In general terms: qHTS replaces the single test concentration by a dilution series.

For test [9], the target named is Cytochrome P450 3A4 (Homo sapiens) (UniProt P08684). Briefly: qHTS Assay for Activators of Cytochrome P450 3A4 (AID 885; active = well fitted curve in the direction sought with a large enough effect; an effect the other way counts as inactive or inconclusive; note: nearly all actives have a fitted effect of over 65% in size). Conditions: recombinant CYP3A4, Luciferin-PPXE luminescence, 60 min; series mostly up to 11.4 µM. In short, it runs like this:
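Steps: enzyme/substrate mix dispensed; compound added, 10 min RT; NADPH regeneration solution added, 60 min RT; luciferin detection buffer stops reaction; 20 min later luminescence measured.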

Test [10] deals with Cytochrome P450 2D6 (Homo sapiens) (UniProt P10635). As to the kind of experiment: qHTS Assay for Inhibitors and Substrates of Cytochrome P450 2D6 (AID 891; active = well fitted curve in the direction sought with a large enough effect; an effect the other way counts as inactive or inconclusive; note: potency is the fitted concentration of half-maximal effect; nearly all actives have a fitted effect of over 60% in size). Conditions: recombinant CYP2D6, luciferin-ME EGE luminescence; series mostly up to 11.4 µM. In short, it runs like this: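 Human CYP2D6 (5 nM) with 30 uM Luciferin-ME EGE (at Km) in 100 mM KPO4, compound preincubated 10 min, then NADPH regeneration system for 60 min at room temperature. Luciferin read by luminescence; normalized to 1.43 uM quinidine.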
Chain of Cytochrome P450 2D6 (Homo sapiens) (P10635 whole entry, looked up): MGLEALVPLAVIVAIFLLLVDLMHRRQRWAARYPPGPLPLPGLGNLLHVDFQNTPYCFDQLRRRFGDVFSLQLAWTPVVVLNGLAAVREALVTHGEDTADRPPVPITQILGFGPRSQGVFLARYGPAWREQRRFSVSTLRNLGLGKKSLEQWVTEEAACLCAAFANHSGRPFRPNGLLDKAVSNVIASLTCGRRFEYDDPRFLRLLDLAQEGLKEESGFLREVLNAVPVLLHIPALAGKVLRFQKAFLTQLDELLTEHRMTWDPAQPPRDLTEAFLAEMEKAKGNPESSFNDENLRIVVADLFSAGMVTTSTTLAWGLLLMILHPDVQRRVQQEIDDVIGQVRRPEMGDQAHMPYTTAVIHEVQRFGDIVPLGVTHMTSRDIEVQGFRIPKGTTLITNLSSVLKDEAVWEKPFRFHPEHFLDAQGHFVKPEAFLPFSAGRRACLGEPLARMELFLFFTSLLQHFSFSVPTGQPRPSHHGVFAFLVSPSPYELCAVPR

Test [11] addresses Cytochrome P450 2C19 (Homo sapiens) (UniProt P33261). Briefly: qHTS Assay for Inhibitors and Substrates of Cytochrome P450 2C19 (AID 899; active = well fitted curve in the direction sought with a large enough effect; an effect the other way counts as inactive or inconclusive; note: nearly all actives have a fitted effect of over 60% in size; note: potency is the fitted concentration of half-maximal effect). Conditions: recombinant CYP2C19, luciferin-H EGE luminescence; series mostly up to 11.4 µM. A digest of the protocol:
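5 nM human CYP2C19 with 10uM Luciferin-H EGE (at KM) in 50mM KPO4, compound preincubated 10 min at 37C, then NADPH regeneration for 60 min at 37C. Luciferin read by luminescence after detection reagent; normalized to 57uM ketoconazole as full inhibition.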

Test [12] is described as follows: qHTS Assay for Identification of Small Molecule Agonists for Hypoxia Response Element Signaling Pathway (AID 914; active = well fitted activation curve with a large enough effect in the signal ratio, with a control signal flat, not every such curve was filed as active; the % refers to the signal ratio; note: % of control where 0% means no effect). Conditions: ME-180 (cervical carcinoma) HRE-bla reporter, beta-lactamase ratio, CoCl2, 17 h; activation: active compounds read high. A digest of the protocol: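 HRE-bla ME-180 assay for agonist-like enhancement of an EC50 CoCl2 stimulus: 17 h at 37 degrees Celsius, CCF4 for 2.5 h, ratiometric 460/530 nm signal converted to %Activity and fitted to AC50.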

Test [13] concerns the target Cytochrome P450 2C9 (Homo sapiens) (UniProt P11712). As to the kind of experiment: qHTS Assay for Inhibitors and Substrates of Cytochrome P450 2C9 (AID 883; active = well fitted curve in the direction sought with a large enough effect; an effect the other way counts as inactive or inconclusive; note: potency is the fitted concentration of half-maximal effect; nearly all actives have a fitted effect of over 60% in size). Conditions: recombinant CYP2C9, luciferin-H luminescence, 60 min; series mostly up to 11.4 µM. A digest of the protocol:
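Human CYP2C9 (10nM) with Luciferin-H at 100uM (its KM) in 25mM KPO4; compound preincubated 10 min at 37C, then NADPH regeneration for 60 min at 37C. Luciferin read by luminescence after detection reagent; normalized to 57uM sulphaphenazole as full inhibition.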

In test [14] the target is Cytochrome P450 3A4 (Homo sapiens) (UniProt P08684). As to the kind of experiment: qHTS Assay for Inhibitors and Substrates of Cytochrome P450 3A4 (AID 884; active = well fitted curve in the direction sought with a large enough effect; an effect the other way counts as inactive or inconclusive; note: potency is the fitted concentration of half-maximal effect; nearly all actives have a fitted effect of over 50% in size). Particulars: recombinant CYP3A4, Luciferin-PPXE luminescence; series mostly up to 57.1 µM. In short, it runs like this:
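20 nM human CYP3A4 with 25 uM Luciferin-PPXE (at KM) in 200 mM KPO4, preincubated 10 min with compound; NADPH regeneration started a 60 min RT reaction. Luciferin detected by luminescence, normalized to 57 uM ketoconazole as full inhibition.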

A number with no mark means an inactive call. Results filed as inconclusive are left out. Active and inactive are the calls of the source. Unless noted, calls come from the whole dose curve; as a rule, active = well fitted curve in either direction with a large enough effect (not every such curve was filed as active); inconclusive = small, poorly fitted or top-dose-only effect, or another doubt; inactive = flat fitted curve, though single readings scatter. Some results are limits rather than exact numbers.

Chain of Cytochrome P450 1A2 (Homo sapiens) (P05177 whole entry, looked up): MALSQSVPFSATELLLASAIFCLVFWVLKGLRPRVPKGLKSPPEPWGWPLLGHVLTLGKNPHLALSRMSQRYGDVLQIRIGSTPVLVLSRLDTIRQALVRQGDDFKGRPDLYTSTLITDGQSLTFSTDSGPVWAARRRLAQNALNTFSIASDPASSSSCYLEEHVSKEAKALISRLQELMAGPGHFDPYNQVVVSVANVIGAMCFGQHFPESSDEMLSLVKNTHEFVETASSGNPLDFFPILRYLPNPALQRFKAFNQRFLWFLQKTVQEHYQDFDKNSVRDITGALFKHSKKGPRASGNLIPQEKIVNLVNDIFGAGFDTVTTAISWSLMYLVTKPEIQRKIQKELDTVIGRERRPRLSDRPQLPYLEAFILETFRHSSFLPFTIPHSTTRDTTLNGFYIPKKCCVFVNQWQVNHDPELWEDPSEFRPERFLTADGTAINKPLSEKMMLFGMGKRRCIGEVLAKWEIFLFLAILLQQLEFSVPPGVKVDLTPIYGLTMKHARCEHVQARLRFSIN
Chain of Lysosomal acid glucosylceramidase (Homo sapiens) (P04062 whole entry, looked up): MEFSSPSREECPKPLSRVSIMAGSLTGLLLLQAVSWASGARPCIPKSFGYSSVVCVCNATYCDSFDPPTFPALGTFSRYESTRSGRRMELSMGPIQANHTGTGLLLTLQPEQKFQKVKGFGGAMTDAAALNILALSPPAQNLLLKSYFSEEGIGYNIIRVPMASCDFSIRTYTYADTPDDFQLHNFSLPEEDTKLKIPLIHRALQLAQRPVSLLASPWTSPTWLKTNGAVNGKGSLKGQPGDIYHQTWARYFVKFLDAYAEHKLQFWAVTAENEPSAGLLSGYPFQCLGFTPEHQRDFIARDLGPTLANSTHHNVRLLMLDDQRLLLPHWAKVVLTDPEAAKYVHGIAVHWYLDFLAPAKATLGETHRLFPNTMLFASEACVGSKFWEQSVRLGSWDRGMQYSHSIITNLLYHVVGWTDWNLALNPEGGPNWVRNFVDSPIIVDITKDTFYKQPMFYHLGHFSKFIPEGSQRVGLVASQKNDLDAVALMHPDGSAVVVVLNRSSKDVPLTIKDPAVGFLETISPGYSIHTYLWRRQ
Chain of Cytochrome P450 3A4 (Homo sapiens) (P08684 whole entry, looked up): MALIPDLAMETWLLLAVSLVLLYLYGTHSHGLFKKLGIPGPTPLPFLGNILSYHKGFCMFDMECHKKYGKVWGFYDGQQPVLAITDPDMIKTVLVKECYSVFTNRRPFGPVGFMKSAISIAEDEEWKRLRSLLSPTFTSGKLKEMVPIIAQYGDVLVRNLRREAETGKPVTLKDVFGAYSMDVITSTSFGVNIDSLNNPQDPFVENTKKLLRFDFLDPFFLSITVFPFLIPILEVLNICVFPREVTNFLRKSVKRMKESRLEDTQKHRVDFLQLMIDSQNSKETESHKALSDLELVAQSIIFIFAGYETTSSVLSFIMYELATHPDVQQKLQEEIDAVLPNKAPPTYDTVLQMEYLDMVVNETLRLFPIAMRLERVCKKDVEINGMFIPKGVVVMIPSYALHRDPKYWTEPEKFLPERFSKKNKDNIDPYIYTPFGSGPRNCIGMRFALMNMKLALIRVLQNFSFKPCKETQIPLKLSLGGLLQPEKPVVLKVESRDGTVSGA
Chain of 3',5'-cyclic-AMP phosphodiesterase 4B (Homo sapiens) (Q07343 whole entry, looked up): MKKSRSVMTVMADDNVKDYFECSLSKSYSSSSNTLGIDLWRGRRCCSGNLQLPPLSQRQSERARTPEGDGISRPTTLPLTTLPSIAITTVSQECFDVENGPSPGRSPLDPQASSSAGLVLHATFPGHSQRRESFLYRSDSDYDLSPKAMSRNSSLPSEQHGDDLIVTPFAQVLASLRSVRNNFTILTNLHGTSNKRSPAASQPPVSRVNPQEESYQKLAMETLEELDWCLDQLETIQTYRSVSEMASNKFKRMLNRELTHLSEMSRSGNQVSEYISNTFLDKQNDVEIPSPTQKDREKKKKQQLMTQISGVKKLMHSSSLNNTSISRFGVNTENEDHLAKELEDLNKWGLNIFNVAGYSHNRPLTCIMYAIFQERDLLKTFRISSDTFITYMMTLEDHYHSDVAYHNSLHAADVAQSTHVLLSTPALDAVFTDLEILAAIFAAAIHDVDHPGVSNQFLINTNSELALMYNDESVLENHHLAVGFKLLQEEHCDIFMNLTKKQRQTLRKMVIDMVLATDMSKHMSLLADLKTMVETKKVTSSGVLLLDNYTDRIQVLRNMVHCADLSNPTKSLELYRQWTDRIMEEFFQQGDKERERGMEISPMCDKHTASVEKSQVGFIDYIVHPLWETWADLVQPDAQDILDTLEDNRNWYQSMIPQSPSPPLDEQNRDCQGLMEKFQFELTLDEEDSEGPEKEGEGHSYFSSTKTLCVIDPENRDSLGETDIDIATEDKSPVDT
Chain of Cytochrome P450 2C19 (Homo sapiens) (P33261 whole entry, looked up): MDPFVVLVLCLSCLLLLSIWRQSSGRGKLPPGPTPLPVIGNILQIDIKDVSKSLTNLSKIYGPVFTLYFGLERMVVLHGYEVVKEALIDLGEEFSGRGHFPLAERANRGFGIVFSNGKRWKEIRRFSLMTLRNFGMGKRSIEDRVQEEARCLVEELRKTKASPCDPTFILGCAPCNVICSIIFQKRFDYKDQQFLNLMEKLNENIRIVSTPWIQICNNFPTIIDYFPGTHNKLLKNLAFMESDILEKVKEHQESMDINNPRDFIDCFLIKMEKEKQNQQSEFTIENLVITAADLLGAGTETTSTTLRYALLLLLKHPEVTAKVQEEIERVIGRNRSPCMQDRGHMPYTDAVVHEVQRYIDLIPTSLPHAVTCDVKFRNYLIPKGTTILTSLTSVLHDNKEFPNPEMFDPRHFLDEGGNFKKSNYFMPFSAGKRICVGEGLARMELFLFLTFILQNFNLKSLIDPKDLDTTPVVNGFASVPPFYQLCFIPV
Chain of Cytochrome P450 2C9 (Homo sapiens) (P11712 whole entry, looked up): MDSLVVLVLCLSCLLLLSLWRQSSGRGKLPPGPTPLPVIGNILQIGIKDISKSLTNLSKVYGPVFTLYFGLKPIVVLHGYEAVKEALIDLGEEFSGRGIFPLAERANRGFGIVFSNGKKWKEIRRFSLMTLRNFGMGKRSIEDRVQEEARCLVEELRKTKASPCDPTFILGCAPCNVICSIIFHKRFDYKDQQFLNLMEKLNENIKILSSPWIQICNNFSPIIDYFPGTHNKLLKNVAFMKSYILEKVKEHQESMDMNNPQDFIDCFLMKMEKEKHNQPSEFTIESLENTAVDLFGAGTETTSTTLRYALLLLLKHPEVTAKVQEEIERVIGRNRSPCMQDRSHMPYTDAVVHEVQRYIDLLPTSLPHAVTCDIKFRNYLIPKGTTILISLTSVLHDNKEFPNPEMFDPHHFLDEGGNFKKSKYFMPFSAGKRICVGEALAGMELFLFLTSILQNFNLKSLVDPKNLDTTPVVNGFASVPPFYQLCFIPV

For `Cc1c2cnccc2c(C)c2c1c1ccccc1n2CCOC(=O)c1ccccc1`, the Potency is over 11.4 µM in test [1]; 0.0794 µM (active) in test [3]; over 46 µM in test [5]; over 9.22 µM in test [6]; 3.16 µM (active) in test [10]. The activity change, negative = inhibition in [2] was 2.26%; in test [4], -4.41%. For the same molecule, the Potency entry in [7], in test [8] and in [9] was “inactive” throughout.
For the molecule `O=c1c[n+](CCCC[n+]2cc(=O)o[nH]2)[nH]o1`, the figures for the Potency in test [1], in [5] and in [6] were over 11.4 µM, over 46 µM and over 9.22 µM, respectively. Moreover, the activity change, negative = inhibition was 4.96% in [2] and -11% in test [4]. Further, the Potency entry in test [3], in [7], in test [8] and in test [11] was “inactive” throughout.
For `O=c1c2ccccc2sc2c(CO)ccc(NCCN3CCCCC3)c12`, the Potency in [1] was over 11.4 µM; in test [3] it was 1.58 µM (active); in test [5] it was over 46 µM; in [6], over 9.22 µM; in test [10] it was 1.26 µM (active). In addition, the activity change, negative = inhibition in [2] was -1.51%; in test [4] it was 27.4%. For the same molecule, the Potency result in [7], in [8] and in test [9] was “inactive” each time.
As for `O=C(CSc1nc2ccccc2s1)c1sc2sc3ccccc3[n+]2c1O`, the Potency in test [1] was over 11.4 µM; in [3] it was 5.01 µM (active); in [5], over 46 µM; in [6], over 9.22 µM. The activity change, negative = inhibition in test [2] was -9.47%; in [4], 6.64%. Moreover, the Potency result in [7] and in test [8] was “inactive” in each case. Also, in [12], the activation was -16.9%.
As to `COc1ccccc1CCn1c(=O)c(-c2ccc(F)cc2)nc2cncnc21`, the Potency in [1] is over 11.4 µM; in test [3], 1 µM (active); in test [5] it was over 9.22 µM; in test [6] it was over 46 µM; in test [13], 3.98 µM (active); in [14], 3.98 µM (active). Moreover, the Potency in test [11] was 0.316 µM (active). Also, the activity change, negative = inhibition in test [2] was -8.06%; in test [4], -26.6%. Besides, the Potency result in test [7] and in [9] was “inactive” throughout.
Turning to `Cc1cccc(C)c1NC(=O)Nc1ccc(S(N)(=O)=O)cc1`, the Potency was over 11.4 µM in test [1] and over 9.22 µM in test [6]. Further, the activity change, negative = inhibition in [2] is 3.48%; in [3] it was -10.8% [at 2.29 µM]; in [4], 11%. The Potency result in test [7] and in test [8] was “inactive” each time. In [12], the activation is 13.8%.

For the origin of these results see PubChem BioAssay (NCATS).
